Compound activity (PubChem)
Hits are enriched below; roughly 3.3% of the tested compounds scored in any of these assays.
AmpC inh detg – inhibitors of E. coli AmpC beta-lactamase with detergent; 370,000 tested, 0.041% active; AID 485294; P00811; Potency, µM (highest dose often 114 µM), usual class: inhibitors; AmpC hydrolysis of nitrocefin, absorbance 480 nm, 0.01% Triton; further: nearly all actives have a fitted effect of over 25% in size
Target sequence (P00811 whole entry, looked up): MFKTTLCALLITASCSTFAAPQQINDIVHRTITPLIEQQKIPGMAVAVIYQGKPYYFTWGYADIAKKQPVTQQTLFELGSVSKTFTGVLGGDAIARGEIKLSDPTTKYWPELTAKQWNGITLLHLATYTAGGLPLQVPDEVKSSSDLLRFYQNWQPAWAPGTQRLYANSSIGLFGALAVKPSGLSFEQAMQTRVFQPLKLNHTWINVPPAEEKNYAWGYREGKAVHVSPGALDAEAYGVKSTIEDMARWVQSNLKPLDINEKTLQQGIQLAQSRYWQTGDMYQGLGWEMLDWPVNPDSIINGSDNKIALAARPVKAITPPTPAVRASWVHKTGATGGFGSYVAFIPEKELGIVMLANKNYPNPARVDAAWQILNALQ
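AmpC (5.3 nM in the dispensed reagent) in 20 mM phosphate pH 7.0 with 0.01% (detergent screen) or 0.0001% Triton X-100 was preincubated with compounds for 15 min at room temperature. Nitrocefin was then added from an 800 uM solution, and hydrolysis was followed at 480 nm.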
AmpC no deterg – AmpC beta-lactamase inhibition without detergent | P00811 | Potency, µM (series often up to 57.1 µM), usual class: inhibitors | AmpC nitrocefin hydrolysis, absorbance 480 nm, 0.0001% Triton | AID 485341 | 330,000 tested, 0.52% active; further: nearly all actives have a fitted effect of over 20% in size
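20 mM phosphate pH 7.0 + 0.01% (detergent screen) or 0.0001% Triton X-100; 5.3 nM AmpC reagent; cpd preinc 15 min RT; nitrocefin (800 uM stock) to start; A480 q20 s × 4 min; Activity was normalised to no-enzyme and no-compound control wells.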
Sm TGR block – blocks Schistosoma mansoni thioredoxin glutathione reductase; Q962Y6; purified TGR, DTNB reduction, TNB absorbance 405 nm; Potency, µM (series often up to 114 µM), usual class: inhibitors; 360,000 tested, 3% active; further: nearly all actives have a fitted effect of over 60% in size
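First, TGR (20 nM dispensed) and NADPH were mixed with compound. Second, a 15 min room-temperature incubation followed. Third, further NADPH and then DTNB were added to start the reaction. Finally, TNB absorbance was monitored kinetically.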
Hits are given with their value; . = inactive; ? = inconclusive; / = no result given; [ ] = another dose, or the depositor's remark. The call rests on the fitted dose curve; in most records, active means well fitted curve in the direction sought with a large enough effect; inconclusive means small, poorly fitted or top-dose-only effect, or another doubt; inactive means no such curve, though single readings can be large; an effect the other way counts as inactive or inconclusive.

SMILES	AmpC inh detg	AmpC no deterg	Sm TGR block
COc1ccc(CNc2oc(/C=C/c3cccc(OC)c3)nc2C#N)cc1	.	/	.
COc1ccc(S(=O)(=O)N2CCOC23CCN(S(C)(=O)=O)CC3)cc1	?	.	.
O=C(O)c1ccc(Cl)c2c1C1C=CCC1C(c1ccccn1)N2 (stereo not given)	.	.	?
COCCn1nnnc1C(c1ccc(Cl)cc1)N1CCN(C(=O)c2ccco2)CC1 (stereo not given)	?	.	.
Cc1cc(C(=O)CSc2nc(N)cc(N)n2)c(C)n1-c1cccc(F)c1	.	.	.
O=C(CNC(=O)c1ccccc1F)N/N=C/c1ccc2c(c1)OCO2	.	.	.
O=C(Cc1ccc(F)cc1)Nc1nnc2n1CCS2	.	/	.
Cc1nc2ccc(NC(=O)c3ccc(Cl)c([N+](=O)[O-])c3)cc2s1	.	.	.
COc1cc2ccc(=O)oc2c(CC=C(C)C)c1OC	.	.	.
CCOc1ccccc1CNC(=O)c1ccc2nc(N3CCC(C)CC3)sc2c1	.	/	.
CC1CC(C)(C)Nc2ccc(N=O)cc21 (stereo not given)	.	.	14µM
CC(C)Sc1oc(-c2ccco2)nc1S(=O)(=O)c1ccccc1	.	.	?
COc1cccc2cc(C(=O)CS(=O)(=O)c3ccc(C(C)(C)C)cc3)c(=O)oc12	.	18µM	?
Oc1ccccc1Cl	/	.	/
O=C(CCl)N1CCN2C(=O)c3ccccc3C12c1ccc(Cl)cc1 (stereo not given)	.	.	2.5µM
CC(=O)Nc1ccc(NC2CCCCC2NS(=O)(=O)c2ccc(Cl)cc2)cc1 (stereo not given)	.	.	.
CC(C)Cc1nc2sc3c(NCc4ccco4)ncnc3c2c2c1COC(C)(C)C2	.	.	.
CC(C)(C)OC(=O)NC(Cc1ccccc1)C(=O)N1CCCC1C(=O)O (stereo not given)	.	.	.
Cc1nn(CC(=O)NC2(C)CCS(=O)(=O)C2)c(C)c1S(=O)(=O)N(C)C (stereo not given)	/	.	/
CSc1nc(SCCO)c2sc3nc(-c4ccco4)c4c(c3c2n1)CC(C)(C)OC4	.	.	2.5µM
CC(C)NC(=O)CCN1C(=O)c2ccccc2Sc2ncccc21	.	.	.
COc1ccc2c(c1)c1ncn(CCN3CCCC3)c(=O)c1n2C	.	.	.
Cc1cc(C(=O)COC(=O)c2ccc(NC(=O)CC#N)cc2)c(C)n1CCc1ccc(F)cc1	.	.	.
C=CCOc1cccc(/C=C2\C(=O)N(Cc3ccc(C)cc3)C(C)=C2C(=O)OC)c1	.	.	.
Cc1oc2ncnc(N3CCOCC3)c2c1C(=O)NCc1ccccc1	.	/	.
SMILES	AmpC inh detg	AmpC no deterg	Sm TGR block
O=C(NC(Cc1ccccc1)C(=O)O)/C(=C/c1ccccc1)NC(=O)c1ccc(Br)o1 (stereo not given)	.	.	.
O=C(CC1Oc2ccccc2NC1=O)NCCCN1CCOCC1 (stereo not given)	?	2.5µM	.
CCCCN(C(=O)NC(=O)C1=C(N2CCOCC2)/C(=C/c2ccccc2)CC1)S(C)(=O)=O	.	.	.[11.4 µM]
CS(=O)(=O)N1N=C(c2ccco2)CC1c1ccc(Cl)cc1Cl (stereo not given)	.	.	28µM
O=C(CN(Cc1ccc(Cl)cc1)S(=O)(=O)c1ccccc1)NCC1CCCO1 (stereo not given)	?	.	.
O=C(O)CC(Sc1n[nH]c(=S)s1)C(=O)O (stereo not given)	.	.	.
CC(C)=CCc1c(O)cc2oc3c(CC=C(C)C)c(O)c(O)c(CC=C(C)C)c3c(=O)c2c1O	.	14.1µM	.
O=C(Cn1ccc(NC(=O)OCc2ccccc2)nc1=O)NCc1ccccn1	.	.	.
CCCCSc1nc(O)c(C2OC(=O)c3c2ccc(OC)c3OC)c(=O)n1C (stereo not given)	.	.	.
CN(C)c1ccc([C@@H]2[C@@H]([N+](=O)[O-])[C@H]3C=Cc4ccccc4N3[C@H]2C(=O)c2ccc(Cl)cc2)cc1	.	.	45µM
O=C(O)/C=C\C(=O)Nc1ccccc1C#Cc1ccccc1	.	.	39.8µM
O=C(Nc1ccc2nc(SCC(=O)N3CCOCC3)sc2c1)c1cccc(Br)c1	.	/	.
CNC(=O)N(O)C1N(/N=C/c2cc(Br)ccc2O)C(=S)SC1(C)C (stereo not given)	.	.	.
CC(=O)Nc1ccc(N2C(=O)c3ccc(S(=O)(=O)c4ccc(C(=O)O)cc4)cc3C2=O)cc1	.	.	.
O=C(O)/C=C/C(=O)Nc1ccccc1SC(F)(F)F	?	.	8.91µM
COC(=O)C1=C(C)N(Cc2ccco2)C(=O)N[C@@H]1c1ccccc1	?	.	35.5µM
O=C(NCC1CCCCC1)c1cc2ccccc2cc1O	.	14µM	.
C[C@@H](NC(=O)[C@@H]1Cc2ccccc2CN1C(=O)OC(C)(C)C)C(=O)NCc1ccco1	.	.	.
O=C(CCCN1C(=O)c2ccccc2C1=O)Oc1ccc(F)cc1	.	.	.
CCOc1cc(/C=C2/C(=O)ON=C2C)cc(Br)c1O	.	.	.
CC(C)NC(=O)COC(=O)/C=C/c1ccco1	.	.	50µM
Cc1ccc(NC(=O)CCC(=O)NNC(=O)c2ccccc2[N+](=O)[O-])c(C)c1	.	.	.
COc1ccc(OC)c(/C=N/N=C2\SCC(=O)N2Cc2ccco2)c1	?	.	.
CCc1ccc(C(=O)c2cn(Cc3ccccc3)c3cc(OC)c(OC)cc3c2=O)cc1	.	/	.
O=C(COC(=O)/C=C/c1ccco1)NCc1ccc(Cl)cc1	.	.	18µM
SMILES	AmpC inh detg	AmpC no deterg	Sm TGR block
CCC(O)(CCN1CCCCC1)c1ccccc1 (stereo not given)	?	.	.
CCN(CC)S(=O)(=O)c1ccc2c(c1)NC(=O)C1CCCN21 (stereo not given)	?	.	?
COC(=O)CCCC1=CC2=CC(=O)C(C)(OC(=O)c3cccs3)C(=O)C2=CN1CCc1c[nH]c2ccccc12 (stereo not given)	.	.	?
Cc1ccc(S(=O)(=O)ON2C(=O)c3cccc4cccc(c34)C2=O)cc1	?	.	.
C=C1CCN(CC(=O)OC)S(=O)(=O)c2ccccc21	.	.	31.6µM
CS(=O)(=O)N1N=C(c2ccco2)CC1c1cccc([N+](=O)[O-])c1 (stereo not given)	.	.	45µM
Cc1ccc(CS(=O)(=O)CCC(=O)N2CCC3(CC2)OCCO3)cc1	?	.	.
FC(F)(F)c1nc(=S)c2ccccc2[nH]1	.	.	2µM
Cc1oc2c(c1C(=O)Nc1ccccc1Br)C1=NCCN1C=N2	.	/	.
CC1(C)CC(=O)C2=C(C1)N(Cc1cccnc1)C(=O)C2(NC(=O)c1cccnc1)C(F)(F)F (stereo not given)	.	.	.
COc1cc(C(=O)/C=C/c2cccnc2)c([N+](=O)[O-])cc1OC	.	.	?
COc1ccc(C2C=C(c3ccccc3)Nc3nc(CCCO)nn32)cc1 (stereo not given)	.	.	25µM
Cc1cc(Br)cc2c(C(=O)OCC(=O)c3ccccc3)cc(-c3ccccc3)nc12	.	/	.
